The supplement of paper PMC10849652
Targets with a hit are over-represented here; the source holds about 8,800 in all. About 0.5% of all pairs of compound and target were hits.

Experiments:
Experiment in all cases: log2 fold change, soluble protein after heating vs DMSO (PISA); higher = thermal stabilisation; K562 lysate, 10 uM; active = over 0.2 and 3.5 SD of the protein, either way, in both replicates (recomputed)
lapatinib = compound: CS(=O)(=O)CCNCc1ccc(-c2ccc3ncnc(Nc4ccc(OCc5cccc(F)c5)c(Cl)c4)c3c2)o1 [lapatinib]
Outline: (§1)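 The values are log-two fold changes in thermal stability compared with solvent controls and come from duplicates. They were obtained by TMTpro 16plex LC-MS/MS, with channel sums equalised, on the supernatant after 21,000xg for 90 min. That supernatant came from crude K562 extract at 1 mg/mL protein treated with 10 μM compound for 30 min, heated for 3 min across 48°C-58°C, pooled and brought to 0.5% NP-40 at 4°C.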

pictilisib = compound: CS(=O)(=O)N1CCN(Cc2cc3nc(-c4cccc5[nH]ncc45)nc(N4CCOCC4)c3s2)CC1 [pictilisib]
Outline: as §1

crizotinib = compound: C[C@@H](Oc1cc(-c2cnn(C3CCNCC3)c2)cnc1N)c1c(Cl)ccc(F)c1Cl [crizotinib]
Outline: as §1

[1] = compound: C[C@H](C1=CC=C(C=C1)C(=O)NC2=C3C=CNC3=NC=C2)N
Outline: as §1

duvelisib = compound: C[C@H](Nc1ncnc2nc[nH]c12)c1cc2cccc(Cl)c2c(=O)n1-c1ccccc1 [duvelisib]
Outline: as §1

gandotinib = compound: Cc1cc(Nc2cc(CN3CCOCC3)c3nc(C)c(Cc4ccc(Cl)cc4F)n3n2)n[nH]1 [gandotinib]
Outline: as §1

tozasertib = compound: Cc1cc(Nc2cc(N3CCN(C)CC3)nc(Sc3ccc(NC(=O)C4CC4)cc3)n2)n[nH]1 [tozasertib]
Outline: as §1

doramapimod = compound: Cc1ccc(-n2nc(C(C)(C)C)cc2NC(=O)Nc2ccc(OCCN3CCOCC3)c3ccccc23)cc1 [doramapimod]
Outline: as §1

bafetinib = compound: Cc1ccc(NC(=O)c2ccc(CN3CC[C@H](N(C)C)C3)c(C(F)(F)F)c2)cc1Nc1nccc(-c2cncnc2)n1 [bafetinib]
Outline: as §1

[2] = compound: Cc1cccc(CC(=O)N2CCc3c2ccc(-c2cn(C)c4ncnc(N)c24)c3F)n1
Outline: as §1

nilotinib = compound: Cc1cn(-c2cc(NC(=O)c3ccc(C)c(Nc4nccc(-c5cccnc5)n4)c3)cc(C(F)(F)F)c2)cn1 [nilotinib]
Outline: as §1

[3] = compound: Cc1nc(Nc2n[nH]c3c2CN(C(=O)N[C@H](CN(C)C)c2ccccc2)C3(C)C)c2sccc2n1
Outline: as §1

dasatinib = compound: Cc1nc(Nc2ncc(C(=O)Nc3c(C)cccc3Cl)s2)cc(N2CCN(CCO)CC2)n1 [dasatinib]
Outline: as §1

[4] = compound: Cc1ncc(-c2ccnc(Nc3ccc(S(C)(=O)=O)cc3)n2)n1C(C)C
Outline: as §1

[5] = compound: Cn1cc(-c2ccc3c(c2)CCN3C(=O)Cc2cccc(C(F)(F)F)c2)c2c(N)ncnc21
Outline: as §1

quisinostat = compound: Cn1cc(CNCC2CCN(c3ncc(C(=O)NO)cn3)CC2)c2ccccc21 [quisinostat]
Outline: as §1

tipifarnib = compound: Cn1cncc1[C@@](N)(c1ccc(Cl)cc1)c1ccc2c(c1)c(-c1cccc(Cl)c1)cc(=O)n2C [tipifarnib]
Outline: as §1

[6] = compound: NC(=O)Nc1cc(-c2cccc(F)c2)sc1C(=O)N[C@H]1CCCNC1
Outline: as §1

[7] = compound: NC(=O)c1cnc(N[C@@H]2CCCC[C@@H]2N)nc1Nc1cccc(-n2nccn2)c1
Outline: as §1

[8] = compound: NC1(c2ccc(-c3nc4ccn5c(=O)[nH]nc5c4cc3-c3ccccc3)cc2)CCC1
Outline: as §1

Measured: log2 fold change

ZFYVE19 (UniProt Q96K21)
inactive: lapatinib 0.042 | pictilisib 0.017 | crizotinib 0.007 | [1] -0.125 | duvelisib -0.005 | gandotinib 0.085 | tozasertib 0.046 | doramapimod -0.029 | bafetinib 0 | [2] 0.149 | nilotinib 0.014 | [3] -0.001 | dasatinib 0.007 | [4] 0.053 | [5] -0.041 | quisinostat -0.01 | tipifarnib 0.006 | [6] -0.003 | [7] 0.014 | [8] 0.003

WIPI2 (UniProt Q9Y4P8)
inactive: lapatinib 0.006 | pictilisib -0.024 | crizotinib -0.02 | [1] -0.086 | duvelisib -0.008 | gandotinib 0.089 | tozasertib -0.003 | doramapimod 0.098 | bafetinib -0.025 | [2] 0.035 | nilotinib 0.032 | [3] 0.043 | dasatinib 0.007 | [4] -0.018 | [5] -0.004 | quisinostat -0.054 | tipifarnib 0.011 | [6] 0.053 | [7] -0.005 | [8] 0.021

YES1 (UniProt P07947)
active: [6] 0.589
inactive: lapatinib 0 | pictilisib -0.063 | crizotinib -0.128 | [1] -0.101 | duvelisib -0.066 | gandotinib 0.212 | tozasertib -0.105 | doramapimod -0.005 | bafetinib 0.155 | [2] 0.092 | nilotinib 0.043 | [3] 0.008 | dasatinib 0.154 | [4] -0.104 | [5] -0.087 | quisinostat -0.084 | tipifarnib -0.157 | [7] 0.032 | [8] 0.054

WAC (UniProt Q9BTA9)
Chain of UniProt Q9BTA9 (Q9BTA9 whole entry, looked up): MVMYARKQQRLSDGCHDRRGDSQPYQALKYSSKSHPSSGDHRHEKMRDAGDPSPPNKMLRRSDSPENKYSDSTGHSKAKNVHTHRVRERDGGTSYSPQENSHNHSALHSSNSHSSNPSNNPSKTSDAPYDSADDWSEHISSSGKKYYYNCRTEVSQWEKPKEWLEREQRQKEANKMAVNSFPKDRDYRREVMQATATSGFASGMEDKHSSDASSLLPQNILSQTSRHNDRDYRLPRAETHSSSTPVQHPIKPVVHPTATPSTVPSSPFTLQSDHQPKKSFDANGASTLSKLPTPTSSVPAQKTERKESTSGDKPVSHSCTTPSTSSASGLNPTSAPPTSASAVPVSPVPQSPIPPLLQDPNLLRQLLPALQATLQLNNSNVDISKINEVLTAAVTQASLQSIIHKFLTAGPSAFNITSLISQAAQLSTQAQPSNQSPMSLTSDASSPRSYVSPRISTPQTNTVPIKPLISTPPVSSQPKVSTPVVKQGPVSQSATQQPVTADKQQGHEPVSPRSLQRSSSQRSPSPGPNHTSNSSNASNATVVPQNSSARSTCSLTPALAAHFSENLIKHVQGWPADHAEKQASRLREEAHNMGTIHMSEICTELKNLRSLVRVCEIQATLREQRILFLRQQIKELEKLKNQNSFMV
inactive: lapatinib 0.005 | pictilisib -0.04 | crizotinib 0.018 | [1] 0 | duvelisib -0.005 | gandotinib -0.014 | tozasertib 0.004 | doramapimod -0.031 | bafetinib -0.057 | [2] 0.043 | nilotinib -0.012 | [3] -0.001 | dasatinib -0.038 | [4] -0.019 | [5] 0.002 | quisinostat -0.029 | tipifarnib 0 | [6] 0.019 | [7] -0.01 | [8] 0.004

ZNF598 isoform 3 (UniProt Q86UK7)
inactive: lapatinib 0.027 | pictilisib 0.005 | crizotinib 0.006 | [1] -0.01 | duvelisib -0.01 | gandotinib 0.023 | tozasertib 0.048 | doramapimod 0.024 | bafetinib -0.012 | [2] 0.015 | nilotinib -0.004 | [3] -0.022 | dasatinib -0.063 | [4] 0.031 | [5] 0.032 | quisinostat -0.023 | tipifarnib -0.019 | [6] 0.01 | [7] 0.011 | [8] 0.029

ZNF217 (UniProt O75362)
inactive: lapatinib -0.02 | pictilisib 0.059 | crizotinib -0.025 | [1] -0.045 | duvelisib -0.011 | gandotinib -0.009 | tozasertib 0.044 | doramapimod 0.004 | bafetinib 0.037 | [2] 0.052 | nilotinib 0.06 | [3] 0.026 | dasatinib 0.001 | [4] 0.054 | [5] -0.057 | quisinostat -0.179 | tipifarnib -0.086 | [6] 0.014 | [7] 0.021 | [8] -0.075

VPS41 (UniProt P49754)
Chain of UniProt P49754 (P49754 whole entry, looked up): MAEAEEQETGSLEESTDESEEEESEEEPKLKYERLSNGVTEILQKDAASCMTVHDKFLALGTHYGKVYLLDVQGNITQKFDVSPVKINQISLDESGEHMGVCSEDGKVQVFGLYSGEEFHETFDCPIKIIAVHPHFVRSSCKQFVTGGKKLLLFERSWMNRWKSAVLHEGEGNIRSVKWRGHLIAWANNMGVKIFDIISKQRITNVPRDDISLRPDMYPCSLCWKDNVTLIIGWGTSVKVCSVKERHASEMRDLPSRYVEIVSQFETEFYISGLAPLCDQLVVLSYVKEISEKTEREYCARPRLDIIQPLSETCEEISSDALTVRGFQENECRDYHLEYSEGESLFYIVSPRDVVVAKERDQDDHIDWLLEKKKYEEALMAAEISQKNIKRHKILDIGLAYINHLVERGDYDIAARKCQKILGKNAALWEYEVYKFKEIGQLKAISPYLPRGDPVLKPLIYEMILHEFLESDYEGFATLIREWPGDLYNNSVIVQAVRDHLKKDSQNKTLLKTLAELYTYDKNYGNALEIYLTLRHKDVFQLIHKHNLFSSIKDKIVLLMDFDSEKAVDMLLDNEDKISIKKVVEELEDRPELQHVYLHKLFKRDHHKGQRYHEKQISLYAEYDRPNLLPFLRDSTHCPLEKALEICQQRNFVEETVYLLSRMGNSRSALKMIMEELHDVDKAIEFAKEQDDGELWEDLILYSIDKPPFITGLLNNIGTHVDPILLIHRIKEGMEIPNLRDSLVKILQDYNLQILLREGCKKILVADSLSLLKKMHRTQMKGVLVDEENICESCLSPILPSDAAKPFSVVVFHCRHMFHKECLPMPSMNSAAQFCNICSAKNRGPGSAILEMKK
inactive: lapatinib -0.018 | pictilisib -0.046 | crizotinib -0.011 | [1] 0.079 | duvelisib -0.021 | gandotinib -0.093 | tozasertib 0.047 | doramapimod 0.023 | bafetinib -0.021 | [2] -0.05 | nilotinib 0.034 | [3] 0.014 | dasatinib -0.038 | [4] 0.001 | [5] 0.057 | quisinostat -0.048 | tipifarnib -0.029 | [6] 0.029 | [7] 0.001 | [8] -0.009

VPS16 (UniProt Q9H269)
inactive: lapatinib -0.014 | pictilisib 0.005 | crizotinib -0.08 | [1] -0.019 | duvelisib 0.013 | gandotinib -0.024 | tozasertib 0.004 | doramapimod -0.013 | bafetinib -0.051 | [2] 0.03 | nilotinib 0 | [3] 0.011 | dasatinib -0.013 | [4] 0.014 | [5] 0.021 | quisinostat -0.095 | tipifarnib -0.012 | [6] 0.022 | [7] 0.004 | [8] 0.009

USE1 (UniProt Q9NZ43)
Chain of UniProt Q9NZ43 (Q9NZ43 whole entry, looked up): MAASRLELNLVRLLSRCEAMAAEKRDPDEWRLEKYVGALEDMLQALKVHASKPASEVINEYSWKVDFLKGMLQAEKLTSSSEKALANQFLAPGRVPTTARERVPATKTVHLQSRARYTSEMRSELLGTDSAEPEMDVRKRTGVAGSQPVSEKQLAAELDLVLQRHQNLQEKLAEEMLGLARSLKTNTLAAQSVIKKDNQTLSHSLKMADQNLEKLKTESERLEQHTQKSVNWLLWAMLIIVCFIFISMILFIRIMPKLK
inactive: lapatinib -0.035 | pictilisib 0.088 | crizotinib -0.057 | [1] 0.039 | duvelisib -0.056 | gandotinib -0.103 | tozasertib 0.011 | doramapimod 0.112 | bafetinib -0.019 | [2] 0.027 | nilotinib -0.019 | [3] 0.038 | dasatinib 0.068 | [4] 0.057 | [5] 0.02 | quisinostat 0.08 | tipifarnib -0.021 | [6] 0.029 | [7] -0.027 | [8] 0.025

VPS39 (UniProt Q96JC1)
active: [1] 0.603
inactive: lapatinib -0.018 | pictilisib -0.018 | crizotinib -0.066 | duvelisib 0.015 | gandotinib -0.169 | tozasertib 0.021 | doramapimod 0.015 | bafetinib -0.045 | [2] -0.229 | nilotinib 0.03 | [3] -0.008 | dasatinib -0.044 | [4] 0.024 | [5] -0.003 | quisinostat -0.046 | tipifarnib 0.002 | [6] 0.005 | [7] -0.008 | [8] -0.003

ZFPM1 (UniProt Q8IX07)
Chain of UniProt Q8IX07 (Q8IX07 whole entry, looked up): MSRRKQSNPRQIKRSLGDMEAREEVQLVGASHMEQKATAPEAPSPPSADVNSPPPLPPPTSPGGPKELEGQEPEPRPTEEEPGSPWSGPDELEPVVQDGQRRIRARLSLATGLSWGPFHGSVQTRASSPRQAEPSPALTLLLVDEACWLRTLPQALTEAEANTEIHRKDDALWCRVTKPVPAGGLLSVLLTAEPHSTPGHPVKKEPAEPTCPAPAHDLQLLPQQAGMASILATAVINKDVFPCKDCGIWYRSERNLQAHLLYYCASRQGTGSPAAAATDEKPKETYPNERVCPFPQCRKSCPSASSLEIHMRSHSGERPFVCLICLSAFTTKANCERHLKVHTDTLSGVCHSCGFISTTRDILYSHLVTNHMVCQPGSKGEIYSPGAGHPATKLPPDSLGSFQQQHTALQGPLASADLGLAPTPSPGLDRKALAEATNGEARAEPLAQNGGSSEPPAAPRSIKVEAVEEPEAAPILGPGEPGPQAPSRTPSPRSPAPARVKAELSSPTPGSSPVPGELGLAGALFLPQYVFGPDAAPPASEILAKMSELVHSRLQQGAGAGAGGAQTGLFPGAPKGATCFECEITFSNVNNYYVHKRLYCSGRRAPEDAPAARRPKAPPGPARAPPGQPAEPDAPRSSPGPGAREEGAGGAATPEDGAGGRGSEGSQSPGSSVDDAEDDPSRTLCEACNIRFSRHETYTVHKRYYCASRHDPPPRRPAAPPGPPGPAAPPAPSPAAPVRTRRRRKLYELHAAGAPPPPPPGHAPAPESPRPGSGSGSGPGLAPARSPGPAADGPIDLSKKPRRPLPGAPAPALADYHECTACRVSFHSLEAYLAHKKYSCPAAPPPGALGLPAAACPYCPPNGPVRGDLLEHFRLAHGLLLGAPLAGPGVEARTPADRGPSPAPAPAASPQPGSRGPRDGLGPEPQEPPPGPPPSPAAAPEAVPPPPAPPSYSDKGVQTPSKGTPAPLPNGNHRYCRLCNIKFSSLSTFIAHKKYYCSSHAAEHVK
inactive: lapatinib -0.003 | pictilisib -0.008 | crizotinib -0.135 | [1] 0.009 | duvelisib 0.001 | gandotinib -0.079 | tozasertib -0.118 | doramapimod 0.023 | bafetinib -0.077 | [2] -0.018 | nilotinib 0.036 | [3] -0.075 | dasatinib -0.087 | [4] 0.042 | [5] 0.095 | quisinostat -0.189 | tipifarnib 0.044 | [6] 0.034 | [7] -0.082 | [8] -0.018

UXT isoform 2 (UniProt Q9UBK9)
Chain of UniProt Q9UBK9 (Q9UBK9 whole entry, looked up): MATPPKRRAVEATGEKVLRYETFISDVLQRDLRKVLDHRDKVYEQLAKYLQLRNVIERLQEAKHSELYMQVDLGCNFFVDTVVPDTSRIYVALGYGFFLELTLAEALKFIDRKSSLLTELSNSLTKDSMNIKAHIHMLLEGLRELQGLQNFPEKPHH
inactive: lapatinib -0.018 | pictilisib -0.073 | crizotinib 0.003 | [1] -0.018 | duvelisib -0.006 | gandotinib 0.084 | tozasertib -0.053 | doramapimod 0.012 | bafetinib 0.089 | [2] 0.065 | nilotinib 0.012 | [3] -0.019 | dasatinib 0.079 | [4] 0.019 | [5] -0.05 | quisinostat -0.03 | tipifarnib -0.015 | [6] -0.04 | [7] -0.026 | [8] -0.036

VPS18 (UniProt Q9P253)
inactive: lapatinib 0.009 | pictilisib -0.017 | crizotinib -0.049 | [1] -0.056 | duvelisib -0.04 | gandotinib -0.032 | tozasertib -0.003 | doramapimod -0.004 | bafetinib -0.06 | [2] 0.047 | nilotinib -0.013 | [3] -0.029 | dasatinib -0.016 | [4] 0.003 | [5] -0.005 | quisinostat -0.018 | tipifarnib -0.05 | [6] 0.029 | [7] 0.01 | [8] -0.019

WRN (UniProt Q14191)
Chain of UniProt Q14191 (Q14191 whole entry, looked up): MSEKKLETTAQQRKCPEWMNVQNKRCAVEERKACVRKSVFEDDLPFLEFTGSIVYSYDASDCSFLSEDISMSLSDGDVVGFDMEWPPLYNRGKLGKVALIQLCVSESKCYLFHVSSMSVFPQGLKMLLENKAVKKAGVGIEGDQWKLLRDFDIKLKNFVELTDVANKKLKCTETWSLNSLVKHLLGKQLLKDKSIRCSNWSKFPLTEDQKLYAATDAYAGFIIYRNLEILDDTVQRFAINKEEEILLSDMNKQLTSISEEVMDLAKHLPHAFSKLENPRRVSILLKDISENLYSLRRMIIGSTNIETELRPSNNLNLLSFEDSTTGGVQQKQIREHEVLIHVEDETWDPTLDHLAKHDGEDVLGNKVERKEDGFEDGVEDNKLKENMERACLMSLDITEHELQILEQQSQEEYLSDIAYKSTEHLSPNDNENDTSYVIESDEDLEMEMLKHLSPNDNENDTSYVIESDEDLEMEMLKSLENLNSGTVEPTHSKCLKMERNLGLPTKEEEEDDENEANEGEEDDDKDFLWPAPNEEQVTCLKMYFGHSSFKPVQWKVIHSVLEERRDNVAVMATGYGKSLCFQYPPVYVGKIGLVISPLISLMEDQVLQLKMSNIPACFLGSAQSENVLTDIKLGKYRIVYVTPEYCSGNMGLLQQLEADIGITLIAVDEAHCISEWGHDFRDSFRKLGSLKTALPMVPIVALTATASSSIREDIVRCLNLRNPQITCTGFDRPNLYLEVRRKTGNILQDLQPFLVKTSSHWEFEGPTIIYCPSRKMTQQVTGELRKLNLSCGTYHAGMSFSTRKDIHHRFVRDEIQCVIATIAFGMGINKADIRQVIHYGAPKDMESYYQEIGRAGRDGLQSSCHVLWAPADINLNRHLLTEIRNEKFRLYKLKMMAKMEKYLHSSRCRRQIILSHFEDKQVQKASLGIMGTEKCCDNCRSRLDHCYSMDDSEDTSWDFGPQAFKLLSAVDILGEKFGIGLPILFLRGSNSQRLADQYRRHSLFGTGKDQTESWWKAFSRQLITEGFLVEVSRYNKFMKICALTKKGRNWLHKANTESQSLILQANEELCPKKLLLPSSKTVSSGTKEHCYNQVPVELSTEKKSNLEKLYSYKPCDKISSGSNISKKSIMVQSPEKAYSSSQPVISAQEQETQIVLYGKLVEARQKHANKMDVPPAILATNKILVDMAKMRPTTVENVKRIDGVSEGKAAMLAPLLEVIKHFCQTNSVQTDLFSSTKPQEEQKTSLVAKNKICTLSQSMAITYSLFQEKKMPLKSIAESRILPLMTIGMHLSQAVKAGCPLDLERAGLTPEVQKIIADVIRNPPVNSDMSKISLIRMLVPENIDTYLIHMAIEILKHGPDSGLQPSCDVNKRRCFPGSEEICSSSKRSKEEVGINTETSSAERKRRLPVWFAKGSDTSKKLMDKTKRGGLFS
inactive: lapatinib -0.008 | pictilisib 0.006 | crizotinib -0.031 | [1] -0.042 | duvelisib -0.034 | gandotinib -0.008 | tozasertib 0.037 | doramapimod 0.02 | bafetinib -0.064 | [2] 0.073 | nilotinib -0.027 | [3] -0.018 | dasatinib -0.108 | [4] -0.004 | [5] 0.022 | quisinostat -0.042 | tipifarnib -0.005 | [6] 0.03 | [7] 0.089 | [8] -0.013

WDR20 isoform 7 (UniProt Q8TBZ3)
inactive: lapatinib 0.015 | pictilisib -0.006 | crizotinib -0.069 | duvelisib 0.043 | gandotinib -0.009 | tozasertib 0 | doramapimod -0.022 | bafetinib 0.07 | [2] 0.081 | nilotinib -0.001 | [3] 0.029 | dasatinib 0.055 | [4] -0.229 | [5] 0.038 | quisinostat 0.027 | tipifarnib -0.174 | [6] 0.009 | [7] -0.026 | [8] -0.042
active: [1] -0.416

VRK2 (UniProt Q86Y07)
Chain of UniProt Q86Y07 (Q86Y07 whole entry, looked up): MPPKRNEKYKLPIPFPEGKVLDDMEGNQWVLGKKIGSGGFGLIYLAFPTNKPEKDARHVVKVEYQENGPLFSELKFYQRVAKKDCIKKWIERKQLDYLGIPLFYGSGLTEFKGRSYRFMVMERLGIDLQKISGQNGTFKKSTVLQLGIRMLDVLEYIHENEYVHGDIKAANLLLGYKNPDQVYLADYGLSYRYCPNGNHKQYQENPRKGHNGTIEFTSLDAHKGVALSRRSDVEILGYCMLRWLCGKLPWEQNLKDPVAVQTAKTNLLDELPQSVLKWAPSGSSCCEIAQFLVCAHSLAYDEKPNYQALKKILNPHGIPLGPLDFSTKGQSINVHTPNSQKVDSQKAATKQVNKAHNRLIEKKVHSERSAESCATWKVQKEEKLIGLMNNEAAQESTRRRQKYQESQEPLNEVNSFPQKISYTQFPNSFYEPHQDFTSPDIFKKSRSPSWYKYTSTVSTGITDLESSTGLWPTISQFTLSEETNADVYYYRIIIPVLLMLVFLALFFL
inactive: lapatinib 0.03 | pictilisib 0.002 | crizotinib -0.069 | duvelisib -0.016 | gandotinib -0.04 | tozasertib -0.026 | doramapimod -0.063 | bafetinib -0.03 | [2] 0.03 | nilotinib 0.048 | [3] 0.219 | dasatinib 0.185 | [4] 0.017 | [5] 0.17 | quisinostat -0.044 | tipifarnib -0.018 | [6] 0.026 | [7] -0.003 | [8] -0.006
active: [1] 0.353
